According to PubChem BioAssay (NCI):
The panel holds about 79,000 compounds, 15% with a hit somewhere; the sample as a whole holds those more often. Unmarked numbers belong to inactive results. Calls of active or inactive are those of the source. Rule as the data show it: active = growth inhibition above about 70%; inactive = the rest. Where a SMILES comes first, the peptide text is derived from it. [ ]: non-standard residue; d: D form. The star is where a group is joined. ONb = O=[N+]([O-])c1ccc(CO*)cc1; AllylGly = C=CC[CH](N)C(=O)O; Boc = CC(C)(C)OC(=O)*

Legend:
[1] = NCI Yeast Anticancer Drug Screen. Data for the rad50 strain (AID 155);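 also: 0% = growth of vehicle-only cultures of the same strain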; details: S. cerevisiae rad50 strain growth inhibition; at 50.0 µM; stronger effect = higher value
Summary of the method: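 DNA repair mutant yeast, compound exposure, growth read-out; inhibition is taken relative to vehicle.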

[2] = NCI Yeast Anticancer Drug Screen. Data for the mec2-1 strain (AID 157); details: S. cerevisiae mec2-1 strain, at 50.0 µM, stronger effect = higher value
Summary of the method: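 Strain: mec2-1 (DNA repair/cell cycle alteration). Compound exposure, then growth measured; inhibition expressed relative to vehicle.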

[3] = NCI Yeast Anticancer Drug Screen. Data for the sgs1 mgt1 strain (AID 161);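 also: 0% = growth of cultures given vehicle only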; details: S. cerevisiae sgs1 mgt1 strain, at 50.0 µM, stronger effect = higher value
Summary of the method: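 Test agents were incubated with a DNA-repair-mutant yeast strain. Growth was then read and compared against vehicle-treated controls.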

[4] = NCI Yeast Anticancer Drug Screen. Data for the cln2 rad14 strain (AID 165);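 also: 0% = growth equal to vehicle treated cultures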; details: S. cerevisiae cln2 rad14 strain, at 50.0 µM, stronger effect = higher value
Summary of the method: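 Compounds are applied to the cln2 rad14 yeast strain, and growth is then compared with that of vehicle-treated cultures to give inhibition.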

[5] = NCI Yeast Anticancer Drug Screen. Data for the bub3 strain (AID 167); details: S. cerevisiae bub3 mutant strain, at 50.0 µM, stronger effect = higher value
Summary of the method: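 In this screen, a yeast mutant lacking normal mitotic checkpoint function is challenged with compound. Relative growth versus vehicle gives the inhibition value.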

[6] = NCI Yeast Anticancer Drug Screen. Data for the mlh1 rad18 strain (AID 175); details: S. cerevisiae mlh1 rad18 strain growth inhibition; at 50.0 µM; stronger effect = higher value
Summary of the method: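 Read-out is yeast growth inhibition, calculated against vehicle-only controls. The compound was applied to a strain engineered with DNA damage repair alterations.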

| SMILES | growth inhibition [1] | growth inhibition [2] | growth inhibition [3] | growth inhibition [4] | growth inhibition [5] | growth inhibition [6] |
| --- | --- | --- | --- | --- | --- | --- |
| O=C(O)/C=C\c1cccc([N+](=O)[O-])c1 | 11.9% | -16.4% | 7.4% | 22.3% | 27.6% | -14.8% |
| CC(=O)O[C@@H]1C[C@]2(C)[C@@H](C(C)=O)CC[C@H]2[C@@H]2CCC3=CC(=O)CC[C@]3(C)[C@H]21 | -7.5% | -8.25% | -23% | 11.4% | -10.4% | 13.2% |
| Cc1cn(C2OC(CO[Si](C)(C)C(C)(C)C)C(N(C)O[Si](C)(C)C(C)(C)C)C2[Se]c2ccccc2)c(=O)[nH]c1=O (centres undefined) | -15.5% | -3.1% | 0.5% | -8.65% | -9.85% | -15.2% |
| COc1cc2c(cc1C/C=C/c1cc(OC)c(OC)c(OC)c1)OCO2 | -1.95% | -3.1% | 22.8% | -1.65% | 8.55% | 12.2% |
| O=C(O)C(CNCc1ccccc1)(c1ccccc1)c1ccccc1 | 5.55% | -9.25% | 10.3% | 4.9% | 1.3% | 12.7% |
| CC(C)(C)CC(C)(C)N(CSc1ccc2ccccc2c1)CSc1ccc2ccccc2c1 | 20.9% | 4.55% | 21.1% | 13.6% | -0.45% | 17.6% |
| CCOC(=O)C1=C(C)N[C@H](c2ccccc2[N+](=O)[O-])N[C@H]1c1ccccc1[N+](=O)[O-] | 22.2% | 19.7% | 19.9% | 7% | 1.45% | 9.25% |
| CC(C)c1ccc(C(=O)OCCCc2ccccc2)cc1 | 8.7% | -5.65% | 18.2% | -10.7% | 4% | 0.8% |
| c1ccc(C[S][Sn]([c]2ccccc2)([c]2ccccc2)[c]2ccccc2)cc1 | 97.5% (active) | 96.2% (active) | 97% (active) | 94.4% (active) | 97% (active) | 93% (active) |
| CC1(C(=O)O)CCCC2(C)c3ccc(O)cc3CCC12 (centres undefined) | 37% | 29.9% | 61.2% | -3% | 61.1% | 45% |
| O=C1NC(=O)[C@H]2C3C=CC([C@@H]12)[C@@H]1C(=O)NC(=O)[C@H]31 | 41.7% | 21.8% | -22.1% | 7.8% | -28.7% | -47.6% |
| O=C(O)CCC(=O)CC1CCCCC1 | 36.3% | 15.9% | 10.2% | 39.1% | -8.45% | 28.2% |
| CN(C)c1ccc(/C=N/N(Cc2ccccc2)c2ccccc2)cc1 | -14.4% | -29.1% | 3.2% | -11.6% | 11.3% | 10.2% |
| N#CC1(Cc2ccccc2[N+](=O)[O-])c2ccccc2C2C(N1C(=O)c1ccccc1)C2(Cl)Cl (centres undefined) | -2.5% | 23.7% | 9.7% | -4.3% | 3.15% | 6.95% |
| O=C(O)Cc1ccc([N+](=O)[O-])cc1 | 21.1% | -11.3% | 36.1% | 15.2% | 12.8% | 4.75% |
| CC(=O)c1c(C)nc(SSc2nc(C)c(C(C)=O)c(-c3ccc(Cl)cc3)c2C#N)c(C#N)c1-c1ccc(Cl)cc1 | -30.8% | -7.8% | -15.9% | 6.35% | -26.2% | -2.2% |
| Cc1cccc(C)c1NC(=O)C(Cl)(Cl)Sc1ccc(Cl)cc1Cl | 0.3% | -34.9% | 5.9% | 8.65% | -5.2% | -2.6% |
| O=C1Nc2cc(F)ccc2C1=O | 15.5% | 15.1% | 7.95% | 10.7% | 19.6% | 19.4% |
| COc1cccc(C(=O)c2ccncc2)c1OC | -10.2% | -4.65% | -5.6% | 4.4% | 1.1% | -4.85% |
| NC(=O)c1ccccc1C(N)=O | 13.4% | -10.6% | 8.95% | 30.7% | -11.8% | -31.9% |

| SMILES | growth inhibition [1] | growth inhibition [2] | growth inhibition [3] | growth inhibition [4] | growth inhibition [5] | growth inhibition [6] |
| --- | --- | --- | --- | --- | --- | --- |
| CO[C@@H]1C2C3c4ccccc4C(c4ccccc43)C2[C@H](OC)[C@H]2OC(c3ccccc3)O[C@H]21 (some centres undefined) | -13.4% | -14.9% | 7.15% | 10% | 2.15% | -2.65% |
| Brc1ccc(C(c2ccc(Br)cc2)C(Br)(Br)Br)cc1 | 2.8% | 3.75% | 1.9% | -12.9% | 1.5% | 8.2% |
| COc1cc2c(c(OC)c1OC)-c1ccc(SC)c(=O)cc1[C@@H](NC1OCC(O)C(O)C1O)CC2 (some centres undefined) | 20.4% | 35.1% | 24.1% | 8.65% | 21.1% | 16.8% |
| C=CCOC(=O)CCC(CCC(=O)OCC=C)C(C)=O | -25.4% | -19.4% | 0.55% | -9.6% | 4.1% | -11.5% |
| O=c1[nH]c2cc(Cl)ccc2nc1/C(=N\Nc1ccccc1)C(O)c1ccc(Cl)c(Cl)c1 (centres undefined) | 11.6% | -4.8% | -9.55% | 24.4% | 17.1% | 19% |
| C1CCc2[nH]nc(-c3n[nH]c4c3CCCCC4)c2CC1 | 9.25% | 3.35% | 19.9% | 9.95% | 12.3% | 18.5% |
| O=S(=O)(O)C1CC2C(c3ccccc31)N1ON2O1 (centres undefined) | 54.8% | -2.05% | 10.3% | 3.75% | -14.7% | -0.95% |
| C=CCC(NC(=O)OC(C)(C)C)C(=O)NC(CCC(=O)OCc1ccc([N+](=O)[O-])cc1)C(N)=O (centres undefined) (Boc-[AllylGly]-Glu(ONb)-NH2; configuration not given here) | -7.75% | -36.7% | -20.1% | 9.25% | -2.35% | -9.2% |
| COc1cc2c(cc1OC)C(=O)C1(C2)[C@H](c2ccccc2)C2C(=O)c3cc(OC)c(OC)cc3C2[C@H]1c1ccccc1 (some centres undefined) | -2.5% | 3.25% | 29.9% | 17.6% | 46% | 23.1% |
| Cc1nn(C(=O)c2cccnc2)c(-c2ccccc2)c1N=Nc1ccc(C(=O)O)cc1 | -16.5% | 11.2% | 4.65% | 29.4% | -2.8% | 18.8% |
| CCOC(=O)/C(F)=C/c1ccc(C)cc1 | 20.6% | -8.55% | 3.85% | 11.1% | 0.15% | 8.4% |
| CCN(CC)C(=O)CC(C)(C)O | 4.95% | 9.15% | -5.75% | -0.9% | 6.15% | -1.6% |
| CC(=O)OC1CC(O)CC2=CCC3C4CCC(C(C)(O)C(O)CC5COC(=O)C5C)C4(C)CCC3C21C (centres undefined) | 6.8% | 5.4% | 14.6% | 3.45% | -32.1% | -30.1% |
| Cc1ccc(S(=O)(=O)OC2CCC3(C)C(=CCC4C3CCC3(C)C(C(C)CCCC(C)C)CCC43)C2)cc1 (centres undefined) | 51.8% | 26.8% | 49.8% | 10.8% | 2.5% | 37.5% |
| O=C(COc1cccc(C(=O)O)c1)Nc1ccccc1 | 3.5% | 7.9% | 12.4% | -1.4% | 50.8% | 8% |
| CCCCCCCCCCCCCCCCOc1ccccn1 | -9.75% | -20.6% | -14.8% | -18.8% | -21.6% | -6.9% |
| c1ccc2c(c1)Cc1c(Cc3csc4ccccc34)ccc3cccc-2c13 | -14.2% | -22.4% | -4.1% | 13.3% | -5% | -15.2% |
| Cc1ccc(NC(=O)CSc2nnc(Cc3ccccc3)o2)c(C)c1 | -26.8% | -63.2% | -57.8% | -22.8% | -3.3% | -54.9% |
| c1ccc(C(NC2=NCCO2)C2CC2)cc1 (centres undefined) | -12.8% | -18.4% | -9.1% | 23.3% | -9.55% | -54.9% |
